# Laboratory results reported in the supplement of paper PMC6555819.
# Tests used:
# Assay in all cases: PBM binding z-score (relative to random genomic background probes); higher = stronger binding; sequences stand for … in GC…GCGATTGACAGCGTAGAATGAAGG
# [1] = tested on: RARb homodimer (NR concentration 270 nM)
# In short: (§1)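 Custom Agilent 4×180K protein-binding microarrays carried double-stranded probes. Their 34-nt variable regions held direct-repeat seeds, single-nucleotide variants, half-site ablations and random human genomic background sequences. Arrays were incubated 1 h with ligand-free nuclear receptor dimers in PBS pH 7.4, 2% milk, 0.02% Triton X-100, 1 mM DTT, 0.2 mg/mL BSA and 0.4 mg/ml salmon testes DNA. Antibodies against each partner (one per run) detected binding, and scanned fluorescence was regression-normalized. Binding z-scores use random background probes as reference.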
# [2] = tested on: RARg:RXRa (NR concentration 270 nM, RXRa partner concentration 90 nM)
# In short: as §1
# [3] = tested on: RARg homodimer (NR concentration 270 nM)
# In short: as §1
# [4] = tested on: RXRa DBDmut IVT, anti-RXR (DBD mutation: RXRa K156A/R161A, NR concentration 90 nM)
# In short: as §1
# [5] = tested on: RXRa homodimer (NR concentration 180 nM)
# In short: as §1
# [6] = tested on: THRa:RXRa (NR concentration 90 nM, RXRa partner concentration 90 nM)
# In short: as §1
# [7] = tested on: THRa homodimer (NR concentration 90 nM)
# In short: as §1
# [8] = tested on: VDR homodimer (NR concentration 270 nM)
# In short: as §1
Sequence,PBM binding z-score [1],PBM binding z-score [2],PBM binding z-score [3],PBM binding z-score [4],PBM binding z-score [5],PBM binding z-score [6],PBM binding z-score [7],PBM binding z-score [8]
CAGACTAGGTCAGGGCCAGTATAGGAGGAACGTT,2.28,2.67,3.34,-0.345,1.3,1.65,0.0626,-0.295
ACTCGGAGGACATAGGTCAGAGCTACGCCAGTGA,2.6,3.03,2.28,0.527,2.26,2,0.0623,0.202
TCTGCTAGGTCAGTCGGTCAGCTAACGAGCTGCC,3.32,3.52,4.64,0.278,1.08,1.17,0.0132,-1.13
TCATATAGGTGATACAGGTGAAAGTCGGCATCTA,1.08,0.874,0.742,1.16,1.34,0.983,0.0719,0.258
TCTATCAGTTGATTAGGGCAACCGAAACAGCGGA,0.548,0.522,0.467,0.825,0.276,0.643,-0.0881,-0.1
TCATATAGGTAAAGTTGAAAGTCGAACGATATGA,0.521,0.699,0.882,1.02,1.15,0.311,-0.665,0.121
ACTAGTTGGTCAGATGAGGTCACACACAATTCGG,4.39,3.94,3.9,1.44,4.3,4.8,4.95,4.21
TTACCAAGGTGAGCTGAGGTCGTTCATCCAACTC,1.81,1.4,0.963,0.409,1.3,4.63,2.3,2.41
TCTATTAGCTGATTAGGGCAACCGAAACAGCGGA,-0.0375,0.212,0.313,0.509,0.233,0.211,-0.143,-0.58
ACTCGGAGGACACAGGTCAGAGCTACGCCAGTGA,2.78,2.68,3.12,0.823,2.09,2.57,0.77,0.0264
GCAGACCGGTGAAACGCAGGTAACTCAGGGTGGC,-0.498,-0.367,-0.32,-1.11,-0.345,0.683,-0.854,-0.771
ACTACAGGGTCACTAGGCCAGAGTAGGTACGAAT,3.08,4.68,4.59,2.54,4.84,3.33,0.948,1.82
TCATACAGGTAAACAGGTGAAAGTCCGTAAGTTA,1.16,0.793,0.447,1.62,1.12,1.05,0.697,0.33
ATCTCCAGGTAAAGTTCAGTGAAAGATCGATAGA,2.77,2.26,2.51,1.38,1.52,1.73,0.709,1.92
CGTCCAAGGTCAGCAGGTCAATGAAAGCGACGTG,5.24,6.59,6.73,2.62,5.64,4.03,2.46,2.23
TCTAGCGGGCCAGAGGGTCACTCAAGAGGTACGG,2.86,2.61,1.98,0.0957,2.37,1.51,-0.522,0.587
CATACTAGGTCAAGAGGTCAAAGTCCGCTTCCCG,5.69,8.1,7.68,3.2,8.08,4.5,2.62,4.64
ATCTCTAGGTAAAGTTCAGTGCAAGATCGATAGA,2.68,2.49,2.87,1.39,1.4,1.5,0.256,2.47
CGTCCAAGGTCATAGGAAGTCAGTGAAGACAGAT,3.7,5.5,5.7,3.77,5.28,3.81,2.31,2.43
TCTATTAGTTGATTGGGGCAACCGAAACAGCGGA,0.682,0.564,0.336,1.34,0.882,0.545,0.527,0.77
CAAACTAGGTCACAGAGCTCAAAGTCCGTGCGTA,3.35,4.37,4.81,1.38,3.73,3.25,1.11,0.62
ATCTCTAGGTAAACGTTCAGTGAATCCCGAGGAT,-0.498,0.172,0.369,-0.148,0.0015,0.136,0.162,-0.489
GCTTGTAGATCAAGGTTAAGAATGACTAAGCTAA,0.438,0.397,0.413,0.0922,0.859,1.08,-0.00442,-0.161
CGTCAACGTTCAAGGTAACGTAACAGAAAGCAGC,0.184,0.115,0.672,0.181,0.245,1.48,0.849,-0.423
CCTCGGAAGACAACAGGAGGTCAGAGCTGCCAGA,2.77,1.94,1.99,-0.3,1.69,2.04,0.668,1.28
ATCTCTAGGTAACCAAGTACAGTGAATGCCGAAC,0.221,0.424,0.577,0.152,0.115,0.827,0.385,0.365
AGAACGAGGGCAATGAGTTGATAGCTCGGGTGGC,0.713,0.827,1.26,1.77,0.484,0.779,-0.312,2.69
GCATATAGGTACTACAAGGTGAAAGTCCGATTGT,0.507,0.382,0.475,0.291,0.615,3.49,0.882,0.179
